This passage reports residual activity results from ChEMBL document CHEMBL2218924, “A broad activity screen in support of a chemogenomic map for kinase signalling research and drug discovery” (Biochem J, 2013).

Usually residual activity stands for the signal under treatment as a percentage of the control signal.

The target in assay [1] is T1, Serine/threonine-protein kinase TBK1 (Homo sapiens) (UniProt Q9UHD2).
T1 sequence (whole entry): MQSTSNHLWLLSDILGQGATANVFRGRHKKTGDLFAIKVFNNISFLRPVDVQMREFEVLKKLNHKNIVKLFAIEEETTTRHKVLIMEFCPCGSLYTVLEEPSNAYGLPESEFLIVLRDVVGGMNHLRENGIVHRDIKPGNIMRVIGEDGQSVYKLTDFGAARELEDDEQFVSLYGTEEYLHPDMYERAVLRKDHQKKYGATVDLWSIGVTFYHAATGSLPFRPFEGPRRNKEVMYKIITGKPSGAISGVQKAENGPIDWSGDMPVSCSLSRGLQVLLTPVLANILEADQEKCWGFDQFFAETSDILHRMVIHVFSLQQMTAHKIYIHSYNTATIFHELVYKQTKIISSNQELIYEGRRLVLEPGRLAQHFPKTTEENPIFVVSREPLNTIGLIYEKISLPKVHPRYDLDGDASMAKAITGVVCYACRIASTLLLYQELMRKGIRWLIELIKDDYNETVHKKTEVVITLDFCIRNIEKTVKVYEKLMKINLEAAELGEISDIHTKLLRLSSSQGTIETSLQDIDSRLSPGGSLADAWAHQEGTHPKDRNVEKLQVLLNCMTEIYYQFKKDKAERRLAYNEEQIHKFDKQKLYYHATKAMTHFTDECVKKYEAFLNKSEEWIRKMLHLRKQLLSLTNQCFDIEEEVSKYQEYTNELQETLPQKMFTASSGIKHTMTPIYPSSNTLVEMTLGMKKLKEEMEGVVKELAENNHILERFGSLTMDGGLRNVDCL
The note with it: at 1 µM.

Assay [2] deals with T1, Serine/threonine-protein kinase TBK1 (Homo sapiens). The note with it: at 10 µM.
Assay [3] addresses T2, TGF-beta receptor type-1 (Homo sapiens) (UniProt P36897).
T2 sequence (whole entry): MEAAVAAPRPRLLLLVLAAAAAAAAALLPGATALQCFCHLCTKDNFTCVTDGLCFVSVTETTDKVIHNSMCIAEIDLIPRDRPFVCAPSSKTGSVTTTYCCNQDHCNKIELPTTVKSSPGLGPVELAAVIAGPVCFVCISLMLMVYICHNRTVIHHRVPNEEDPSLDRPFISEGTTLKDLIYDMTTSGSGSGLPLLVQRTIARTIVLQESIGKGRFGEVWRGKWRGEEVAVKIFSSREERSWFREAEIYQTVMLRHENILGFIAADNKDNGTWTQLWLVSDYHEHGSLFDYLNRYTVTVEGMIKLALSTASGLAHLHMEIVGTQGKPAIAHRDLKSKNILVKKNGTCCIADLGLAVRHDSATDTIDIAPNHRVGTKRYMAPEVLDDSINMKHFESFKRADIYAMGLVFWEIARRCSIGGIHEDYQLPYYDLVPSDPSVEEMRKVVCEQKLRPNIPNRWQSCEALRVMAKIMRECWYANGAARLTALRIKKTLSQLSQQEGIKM
The note with it: at 1 µM.

In assay [4] the target is T2, TGF-beta receptor type-1 (Homo sapiens). The following applies: at 10 µM.
The target in assay [5] is Insulin-like growth factor 1 receptor (Homo sapiens) (UniProt P08069). The note with it: at 1 µM.
The target is the same in assay [6]. The note with it: at 10 µM.
For assay [7], the target named is T3, Inhibitor of nuclear factor kappa-B kinase subunit alpha (Homo sapiens) (UniProt O15111).
T3 sequence (whole entry): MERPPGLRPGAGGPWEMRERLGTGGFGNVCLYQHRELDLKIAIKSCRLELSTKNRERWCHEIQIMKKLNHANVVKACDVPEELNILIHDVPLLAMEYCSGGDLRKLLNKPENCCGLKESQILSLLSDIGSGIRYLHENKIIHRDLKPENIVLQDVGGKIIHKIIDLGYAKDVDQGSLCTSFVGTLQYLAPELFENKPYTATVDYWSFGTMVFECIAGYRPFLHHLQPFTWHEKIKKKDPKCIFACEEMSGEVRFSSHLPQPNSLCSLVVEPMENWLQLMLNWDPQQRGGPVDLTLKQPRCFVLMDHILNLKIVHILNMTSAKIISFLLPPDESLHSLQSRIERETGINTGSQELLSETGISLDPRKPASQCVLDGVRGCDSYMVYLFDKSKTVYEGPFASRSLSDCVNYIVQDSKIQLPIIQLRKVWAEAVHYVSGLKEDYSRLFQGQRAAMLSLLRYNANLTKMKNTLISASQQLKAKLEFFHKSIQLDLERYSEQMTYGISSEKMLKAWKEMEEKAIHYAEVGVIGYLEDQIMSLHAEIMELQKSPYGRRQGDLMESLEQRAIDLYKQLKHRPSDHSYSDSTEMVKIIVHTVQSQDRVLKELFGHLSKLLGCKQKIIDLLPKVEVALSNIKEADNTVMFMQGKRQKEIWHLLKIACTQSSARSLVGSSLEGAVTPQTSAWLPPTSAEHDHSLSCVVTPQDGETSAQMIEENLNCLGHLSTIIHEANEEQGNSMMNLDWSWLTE
The following applies: at 1 µM.

For assay [8], the target named is T3, Inhibitor of nuclear factor kappa-B kinase subunit alpha (Homo sapiens). The following applies: at 10 µM.
Assay [9] addresses T4, Inhibitor of nuclear factor kappa-B kinase subunit beta (Homo sapiens) (UniProt O14920).
T4 sequence (whole entry): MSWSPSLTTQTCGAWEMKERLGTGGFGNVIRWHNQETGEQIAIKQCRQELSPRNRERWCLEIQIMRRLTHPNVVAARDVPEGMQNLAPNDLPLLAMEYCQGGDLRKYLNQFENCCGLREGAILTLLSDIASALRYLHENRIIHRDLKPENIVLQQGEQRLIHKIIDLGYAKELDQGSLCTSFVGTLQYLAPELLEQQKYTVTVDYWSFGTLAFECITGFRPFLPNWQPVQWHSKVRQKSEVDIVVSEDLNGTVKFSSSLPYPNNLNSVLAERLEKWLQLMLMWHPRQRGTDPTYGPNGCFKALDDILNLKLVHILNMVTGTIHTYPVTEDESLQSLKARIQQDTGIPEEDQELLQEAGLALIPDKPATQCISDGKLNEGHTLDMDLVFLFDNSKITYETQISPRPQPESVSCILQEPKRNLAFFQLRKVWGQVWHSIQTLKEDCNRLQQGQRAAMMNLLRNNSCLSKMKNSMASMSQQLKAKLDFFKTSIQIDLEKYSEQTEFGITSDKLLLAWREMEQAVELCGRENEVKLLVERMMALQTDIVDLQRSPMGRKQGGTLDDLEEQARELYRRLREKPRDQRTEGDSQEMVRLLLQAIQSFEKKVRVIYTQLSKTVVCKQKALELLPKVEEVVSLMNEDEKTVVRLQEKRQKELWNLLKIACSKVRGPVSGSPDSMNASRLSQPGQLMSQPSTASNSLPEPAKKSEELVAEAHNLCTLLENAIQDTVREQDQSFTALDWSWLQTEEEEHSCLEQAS
The note with it: at 1 µM.

Assay [10] concerns the target T4, Inhibitor of nuclear factor kappa-B kinase subunit beta (Homo sapiens). The note with it: at 10 µM.

Insulin-like growth factor 1 receptor (Homo sapiens), sequence (P08069 31-736 limits assumed): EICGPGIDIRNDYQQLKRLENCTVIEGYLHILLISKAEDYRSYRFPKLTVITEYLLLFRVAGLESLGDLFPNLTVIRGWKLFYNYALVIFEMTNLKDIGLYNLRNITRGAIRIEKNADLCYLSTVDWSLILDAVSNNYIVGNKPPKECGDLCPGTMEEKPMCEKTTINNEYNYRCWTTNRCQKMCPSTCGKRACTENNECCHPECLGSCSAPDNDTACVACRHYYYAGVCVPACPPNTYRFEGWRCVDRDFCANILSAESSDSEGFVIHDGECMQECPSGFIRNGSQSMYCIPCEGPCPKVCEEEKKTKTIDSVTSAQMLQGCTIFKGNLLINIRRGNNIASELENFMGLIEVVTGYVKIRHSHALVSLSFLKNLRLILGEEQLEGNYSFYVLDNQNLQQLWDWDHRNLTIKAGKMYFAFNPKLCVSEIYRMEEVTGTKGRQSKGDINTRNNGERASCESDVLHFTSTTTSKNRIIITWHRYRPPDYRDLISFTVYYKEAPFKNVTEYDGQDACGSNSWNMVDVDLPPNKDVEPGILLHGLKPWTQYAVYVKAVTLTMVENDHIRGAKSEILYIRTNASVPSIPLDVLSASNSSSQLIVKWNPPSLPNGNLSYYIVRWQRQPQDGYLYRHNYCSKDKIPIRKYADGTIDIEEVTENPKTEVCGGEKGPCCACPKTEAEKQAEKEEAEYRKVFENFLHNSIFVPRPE
Insulin-like growth factor 1 receptor (Homo sapiens), sequence (P08069 741-1367 limits assumed): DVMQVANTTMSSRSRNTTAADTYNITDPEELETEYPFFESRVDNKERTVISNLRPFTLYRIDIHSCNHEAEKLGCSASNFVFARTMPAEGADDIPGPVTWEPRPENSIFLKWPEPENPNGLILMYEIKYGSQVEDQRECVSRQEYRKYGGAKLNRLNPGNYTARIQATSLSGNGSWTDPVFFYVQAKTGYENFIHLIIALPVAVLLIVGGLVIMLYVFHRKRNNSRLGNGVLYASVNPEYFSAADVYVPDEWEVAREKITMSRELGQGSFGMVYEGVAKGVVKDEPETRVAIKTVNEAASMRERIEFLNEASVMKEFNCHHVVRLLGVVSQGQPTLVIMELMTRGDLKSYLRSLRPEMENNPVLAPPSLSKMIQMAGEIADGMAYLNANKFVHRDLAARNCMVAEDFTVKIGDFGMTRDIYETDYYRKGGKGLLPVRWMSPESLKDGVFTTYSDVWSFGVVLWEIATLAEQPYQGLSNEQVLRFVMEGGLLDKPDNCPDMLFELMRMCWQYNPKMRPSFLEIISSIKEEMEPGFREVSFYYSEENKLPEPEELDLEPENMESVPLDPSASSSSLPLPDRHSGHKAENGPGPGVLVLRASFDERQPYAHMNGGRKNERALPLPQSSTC

Consider `Nc1nc(Nc2ccc(S(N)(=O)=O)cc2)nn1C(=S)Nc1c(F)cccc1F`, for which the residual activity is -1% in [1]; -2% in [2]; 13% in assay [3]; 2% in [4]; 74% in [5]; 83% in assay [6]. The residual activity in assay [7] came to 10%; in assay [8], 1%; in [9] it was 33%; in assay [10], 6%.
